# In article PMC7862700, “An all-to-all approach to the identification of sequence-specific readers for epigenetic DNA modifications on cytosine”:
# Tests used:
# Experiment in all cases: DAPPL (digital affinity profiling via proximity ligation, sequencing); 10 mM Tris-HCl pH 7.5, 50 mM NaCl, 1 mM DTT, 4% glycerol, room temperature, 30 min; GST-TFs on glutathione beads, 16-mer random dsDNA library, 0.1% formaldehyde crosslink after washing; high values mean tight binding
# [1] = target: T1, FLI1 (Homo sapiens, UniProt Q01543 1-452); conditions: protein: recombinant; tags: N-terminal GST; dsDNA, one strand shown
# T1 sequence: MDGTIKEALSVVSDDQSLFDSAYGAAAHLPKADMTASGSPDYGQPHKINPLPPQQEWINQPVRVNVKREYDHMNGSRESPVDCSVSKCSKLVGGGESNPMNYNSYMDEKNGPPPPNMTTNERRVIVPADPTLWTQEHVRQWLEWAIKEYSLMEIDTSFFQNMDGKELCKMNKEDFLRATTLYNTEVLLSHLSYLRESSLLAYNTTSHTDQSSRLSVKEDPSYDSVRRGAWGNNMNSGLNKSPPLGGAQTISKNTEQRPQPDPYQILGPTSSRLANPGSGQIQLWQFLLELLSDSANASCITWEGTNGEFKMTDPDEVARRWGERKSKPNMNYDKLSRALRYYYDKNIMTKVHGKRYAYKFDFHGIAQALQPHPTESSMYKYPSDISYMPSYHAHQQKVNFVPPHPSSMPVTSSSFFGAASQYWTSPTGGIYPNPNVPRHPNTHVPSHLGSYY
# Method in brief: (§1)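 Human transcription factors fused to GST were expressed in yeast, captured on glutathione beads, given DNA barcodes and pooled with a GST-only negative control. Pools were incubated with 200 nmole of a 16-mer random double-stranded DNA library in Tris/NaCl/DTT/glycerol buffer at room temperature for 30 min. They were then washed, crosslinked with 0.1% formaldehyde, proximity-ligated (BsaI/T4 ligase, 1 h, 37 °C), PCR-amplified and sequenced on an Illumina NextSeq500. Binding signal is each 6-mer's read frequency for a factor divided by its frequency for the GST control.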
# [2] = target: T2, ELK1 (Homo sapiens, UniProt P19419 1-428); conditions: protein: recombinant; tags: N-terminal GST; dsDNA, one strand shown
# T2 sequence: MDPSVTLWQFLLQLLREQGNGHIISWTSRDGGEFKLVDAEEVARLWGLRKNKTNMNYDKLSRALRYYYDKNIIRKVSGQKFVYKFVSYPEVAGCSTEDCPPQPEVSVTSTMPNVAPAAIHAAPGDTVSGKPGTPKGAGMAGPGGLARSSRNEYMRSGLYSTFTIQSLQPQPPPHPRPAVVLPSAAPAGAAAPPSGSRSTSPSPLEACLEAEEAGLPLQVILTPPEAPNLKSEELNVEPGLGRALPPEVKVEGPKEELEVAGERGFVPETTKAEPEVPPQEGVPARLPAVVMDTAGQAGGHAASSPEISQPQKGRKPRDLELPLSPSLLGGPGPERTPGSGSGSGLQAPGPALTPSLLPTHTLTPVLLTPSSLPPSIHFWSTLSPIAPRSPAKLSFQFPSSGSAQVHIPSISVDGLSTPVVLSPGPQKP
# Method in brief: as §1
# [3] = target: T3, GABPA (Homo sapiens, UniProt Q06546 1-454); conditions: protein: recombinant; tags: N-terminal GST; dsDNA, one strand shown
# T3 sequence: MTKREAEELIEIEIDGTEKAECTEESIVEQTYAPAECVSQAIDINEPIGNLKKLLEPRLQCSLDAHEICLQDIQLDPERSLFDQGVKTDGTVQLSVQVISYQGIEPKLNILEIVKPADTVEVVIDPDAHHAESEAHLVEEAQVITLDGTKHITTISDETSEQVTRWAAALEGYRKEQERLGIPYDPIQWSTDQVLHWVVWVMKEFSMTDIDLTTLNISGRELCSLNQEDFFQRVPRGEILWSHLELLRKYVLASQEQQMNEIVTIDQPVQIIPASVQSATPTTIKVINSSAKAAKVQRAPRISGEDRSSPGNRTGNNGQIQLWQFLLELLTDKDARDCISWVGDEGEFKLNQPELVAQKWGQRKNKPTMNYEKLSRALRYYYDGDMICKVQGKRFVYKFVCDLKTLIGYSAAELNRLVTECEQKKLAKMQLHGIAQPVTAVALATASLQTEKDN
# Method in brief: as §1
# [4] = target: T4, ERG (Homo sapiens, UniProt P11308 1-479); conditions: protein: recombinant; tags: N-terminal GST; dsDNA, one strand shown
# T4 sequence: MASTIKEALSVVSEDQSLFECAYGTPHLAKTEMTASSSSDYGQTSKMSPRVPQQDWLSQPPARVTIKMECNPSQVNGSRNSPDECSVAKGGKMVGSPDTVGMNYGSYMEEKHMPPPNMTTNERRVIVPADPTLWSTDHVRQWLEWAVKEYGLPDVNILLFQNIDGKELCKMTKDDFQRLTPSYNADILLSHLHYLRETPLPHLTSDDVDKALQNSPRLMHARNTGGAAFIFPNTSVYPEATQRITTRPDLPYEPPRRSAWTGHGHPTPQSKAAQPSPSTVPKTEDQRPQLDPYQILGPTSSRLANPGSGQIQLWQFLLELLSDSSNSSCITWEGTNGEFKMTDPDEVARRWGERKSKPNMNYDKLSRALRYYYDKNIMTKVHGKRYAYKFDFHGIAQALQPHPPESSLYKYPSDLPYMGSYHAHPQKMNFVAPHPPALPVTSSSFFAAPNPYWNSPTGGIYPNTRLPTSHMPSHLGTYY
# Method in brief: as §1
# [5] = target: ELF1 (Homo sapiens, UniProt P32519 1-619); conditions: protein: recombinant; tags: N-terminal GST; dsDNA, one strand shown
# Method in brief: as §1
# [6] = target: T5, EHF (Homo sapiens, UniProt Q9NZC4 1-300); conditions: protein: recombinant; tags: N-terminal GST; dsDNA, one strand shown
# T5 sequence: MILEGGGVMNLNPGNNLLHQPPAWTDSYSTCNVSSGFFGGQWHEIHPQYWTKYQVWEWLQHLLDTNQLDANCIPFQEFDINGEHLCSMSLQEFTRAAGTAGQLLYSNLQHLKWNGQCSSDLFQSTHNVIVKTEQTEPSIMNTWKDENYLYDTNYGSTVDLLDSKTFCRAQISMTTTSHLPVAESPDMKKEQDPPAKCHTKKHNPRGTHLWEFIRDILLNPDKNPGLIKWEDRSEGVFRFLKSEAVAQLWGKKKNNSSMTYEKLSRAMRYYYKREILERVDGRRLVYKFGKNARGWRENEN
# Method in brief: as §1
# [7] = target: SPI1 (Homo sapiens, UniProt P17947 1-270); conditions: protein: recombinant; tags: N-terminal GST; dsDNA, one strand shown
# Method in brief: as §1
# [8] = target: SPIB (Homo sapiens, UniProt Q01892 1-262); conditions: protein: recombinant; tags: N-terminal GST; dsDNA, one strand shown
# Method in brief: as §1
# [9] = target: T6, ELK3 (Homo sapiens, UniProt P41970 1-407); conditions: protein: recombinant; tags: N-terminal GST; dsDNA, one strand shown
# T6 sequence: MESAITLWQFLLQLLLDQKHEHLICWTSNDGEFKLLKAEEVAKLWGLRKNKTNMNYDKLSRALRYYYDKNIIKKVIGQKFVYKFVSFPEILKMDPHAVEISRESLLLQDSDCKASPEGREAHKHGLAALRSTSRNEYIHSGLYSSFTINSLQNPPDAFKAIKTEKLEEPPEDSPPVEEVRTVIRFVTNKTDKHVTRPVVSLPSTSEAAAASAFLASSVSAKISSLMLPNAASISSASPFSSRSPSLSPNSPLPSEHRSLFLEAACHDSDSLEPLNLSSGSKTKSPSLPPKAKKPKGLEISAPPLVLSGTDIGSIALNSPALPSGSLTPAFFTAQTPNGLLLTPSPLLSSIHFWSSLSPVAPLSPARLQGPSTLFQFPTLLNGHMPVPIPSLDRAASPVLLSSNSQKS
# Method in brief: as §1
# [10] = target: T7, FEV (Homo sapiens, UniProt Q99581 1-238); conditions: protein: recombinant; tags: N-terminal GST; dsDNA, one strand shown
# T7 sequence: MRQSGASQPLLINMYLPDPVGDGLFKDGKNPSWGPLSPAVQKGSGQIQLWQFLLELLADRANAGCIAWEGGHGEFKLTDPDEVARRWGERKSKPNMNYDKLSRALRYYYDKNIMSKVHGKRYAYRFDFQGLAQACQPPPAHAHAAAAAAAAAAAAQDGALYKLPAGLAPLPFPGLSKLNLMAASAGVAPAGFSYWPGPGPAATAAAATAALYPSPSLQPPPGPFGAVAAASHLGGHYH
# Method in brief: as §1
# [11] = target: ETV5 (Homo sapiens, UniProt P41161 1-510); conditions: protein: recombinant; tags: N-terminal GST; dsDNA, one strand shown
# Method in brief: as §1
# [12] = target: HSF1 (Homo sapiens, UniProt Q00613 1-529); conditions: protein: recombinant; tags: N-terminal GST; chain copies: 3; dsDNA, one strand shown
# Method in brief: as §1
# [13] = target: T8, SPIC (Homo sapiens, UniProt Q8N5J4 1-248); conditions: protein: recombinant; tags: N-terminal GST; dsDNA, one strand shown
# T8 sequence: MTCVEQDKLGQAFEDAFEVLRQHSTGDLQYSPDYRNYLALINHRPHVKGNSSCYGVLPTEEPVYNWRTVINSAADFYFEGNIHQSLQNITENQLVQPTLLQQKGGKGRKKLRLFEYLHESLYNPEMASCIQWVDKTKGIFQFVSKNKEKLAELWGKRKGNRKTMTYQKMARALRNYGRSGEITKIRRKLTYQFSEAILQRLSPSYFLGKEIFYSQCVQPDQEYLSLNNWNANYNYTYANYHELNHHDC
# Method in brief: as §1
# [14] = target: ELF4 (Homo sapiens, UniProt Q99607 1-663); conditions: protein: recombinant; tags: N-terminal GST; dsDNA, one strand shown
# Method in brief: as §1
# [15] = target: T9, ELK4 (Homo sapiens, UniProt P28324-2 1-405); conditions: protein: recombinant; tags: N-terminal GST; dsDNA, one strand shown
# T9 sequence: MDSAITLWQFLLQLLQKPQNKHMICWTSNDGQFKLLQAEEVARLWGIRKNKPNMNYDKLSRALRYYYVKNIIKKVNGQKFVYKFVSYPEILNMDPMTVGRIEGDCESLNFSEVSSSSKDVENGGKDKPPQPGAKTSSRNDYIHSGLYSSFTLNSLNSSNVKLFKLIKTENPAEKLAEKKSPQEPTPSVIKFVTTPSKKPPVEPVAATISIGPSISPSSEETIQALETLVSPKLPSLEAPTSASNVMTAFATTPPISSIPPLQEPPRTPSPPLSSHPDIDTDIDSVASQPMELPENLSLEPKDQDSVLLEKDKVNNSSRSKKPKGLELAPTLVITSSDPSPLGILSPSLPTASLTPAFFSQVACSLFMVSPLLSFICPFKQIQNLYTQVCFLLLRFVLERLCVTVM
# Method in brief: as §1
# [16] = target: T10, ETV2 (Homo sapiens, UniProt O00321 1-342); conditions: protein: recombinant; tags: N-terminal GST; dsDNA, one strand shown
# T10 sequence: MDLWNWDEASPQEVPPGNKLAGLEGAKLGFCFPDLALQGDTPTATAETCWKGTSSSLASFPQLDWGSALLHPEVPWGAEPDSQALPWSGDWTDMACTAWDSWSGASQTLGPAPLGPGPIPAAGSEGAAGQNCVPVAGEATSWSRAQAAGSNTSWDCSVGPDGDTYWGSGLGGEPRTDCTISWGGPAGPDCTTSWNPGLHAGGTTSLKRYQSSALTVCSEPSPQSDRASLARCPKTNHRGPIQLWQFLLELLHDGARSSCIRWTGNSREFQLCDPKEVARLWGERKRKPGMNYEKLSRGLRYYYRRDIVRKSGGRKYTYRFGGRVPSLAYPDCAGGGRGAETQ
# Method in brief: as §1
# [17] = target: T11, ELF3 (Homo sapiens, UniProt P78545 1-371); conditions: protein: recombinant; tags: N-terminal GST; dsDNA, one strand shown
# T11 sequence: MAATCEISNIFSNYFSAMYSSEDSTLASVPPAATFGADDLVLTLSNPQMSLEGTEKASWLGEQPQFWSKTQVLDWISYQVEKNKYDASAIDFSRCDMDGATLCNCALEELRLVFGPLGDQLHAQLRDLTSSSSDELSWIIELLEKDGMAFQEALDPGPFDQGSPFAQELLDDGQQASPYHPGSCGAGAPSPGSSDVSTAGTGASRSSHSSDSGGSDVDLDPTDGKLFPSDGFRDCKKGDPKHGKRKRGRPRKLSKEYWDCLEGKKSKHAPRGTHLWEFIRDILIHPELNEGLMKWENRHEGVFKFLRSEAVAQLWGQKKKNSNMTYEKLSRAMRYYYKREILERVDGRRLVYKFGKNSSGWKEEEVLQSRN
# Method in brief: as §1
# [18] = target: CRX (Homo sapiens, UniProt O43186 1-299); conditions: protein: recombinant; tags: N-terminal GST; dsDNA, one strand shown
# Method in brief: as §1
# [19] = target: ETV1 (Homo sapiens, UniProt P50549 1-477); conditions: protein: recombinant; tags: N-terminal GST; dsDNA, one strand shown
# Method in brief: as §1
# HSF1, sequence (Q00613 whole entry): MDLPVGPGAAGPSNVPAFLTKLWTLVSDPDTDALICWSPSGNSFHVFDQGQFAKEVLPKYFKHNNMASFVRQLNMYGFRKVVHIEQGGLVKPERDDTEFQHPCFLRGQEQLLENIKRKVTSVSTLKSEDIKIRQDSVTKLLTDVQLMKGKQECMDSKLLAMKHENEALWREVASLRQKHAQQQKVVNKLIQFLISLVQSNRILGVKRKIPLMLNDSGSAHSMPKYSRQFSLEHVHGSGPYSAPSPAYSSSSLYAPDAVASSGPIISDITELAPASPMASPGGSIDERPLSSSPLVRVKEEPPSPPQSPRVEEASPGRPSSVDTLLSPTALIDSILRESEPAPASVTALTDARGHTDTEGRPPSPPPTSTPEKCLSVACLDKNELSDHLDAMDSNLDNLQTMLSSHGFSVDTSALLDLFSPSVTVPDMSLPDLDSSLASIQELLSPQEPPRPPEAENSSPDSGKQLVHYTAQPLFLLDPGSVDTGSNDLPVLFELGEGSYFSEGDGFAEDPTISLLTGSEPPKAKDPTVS
# ELF1, sequence (P32519 whole entry): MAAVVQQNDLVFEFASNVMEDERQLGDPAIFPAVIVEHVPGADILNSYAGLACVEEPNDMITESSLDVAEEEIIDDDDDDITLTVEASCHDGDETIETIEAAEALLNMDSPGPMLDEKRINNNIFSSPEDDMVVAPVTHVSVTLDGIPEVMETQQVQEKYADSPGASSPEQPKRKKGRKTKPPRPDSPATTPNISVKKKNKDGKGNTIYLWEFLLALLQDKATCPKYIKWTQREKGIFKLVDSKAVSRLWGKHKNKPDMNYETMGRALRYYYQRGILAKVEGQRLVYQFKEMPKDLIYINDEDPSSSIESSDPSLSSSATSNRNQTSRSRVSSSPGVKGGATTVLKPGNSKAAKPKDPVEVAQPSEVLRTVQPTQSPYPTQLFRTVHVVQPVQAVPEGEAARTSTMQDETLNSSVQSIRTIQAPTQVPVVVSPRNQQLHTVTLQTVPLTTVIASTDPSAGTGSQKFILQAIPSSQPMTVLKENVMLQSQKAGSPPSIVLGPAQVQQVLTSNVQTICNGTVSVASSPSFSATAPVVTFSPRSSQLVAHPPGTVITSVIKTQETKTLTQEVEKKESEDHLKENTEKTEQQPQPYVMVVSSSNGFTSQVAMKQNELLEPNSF
# ELF4, sequence (Q99607 whole entry): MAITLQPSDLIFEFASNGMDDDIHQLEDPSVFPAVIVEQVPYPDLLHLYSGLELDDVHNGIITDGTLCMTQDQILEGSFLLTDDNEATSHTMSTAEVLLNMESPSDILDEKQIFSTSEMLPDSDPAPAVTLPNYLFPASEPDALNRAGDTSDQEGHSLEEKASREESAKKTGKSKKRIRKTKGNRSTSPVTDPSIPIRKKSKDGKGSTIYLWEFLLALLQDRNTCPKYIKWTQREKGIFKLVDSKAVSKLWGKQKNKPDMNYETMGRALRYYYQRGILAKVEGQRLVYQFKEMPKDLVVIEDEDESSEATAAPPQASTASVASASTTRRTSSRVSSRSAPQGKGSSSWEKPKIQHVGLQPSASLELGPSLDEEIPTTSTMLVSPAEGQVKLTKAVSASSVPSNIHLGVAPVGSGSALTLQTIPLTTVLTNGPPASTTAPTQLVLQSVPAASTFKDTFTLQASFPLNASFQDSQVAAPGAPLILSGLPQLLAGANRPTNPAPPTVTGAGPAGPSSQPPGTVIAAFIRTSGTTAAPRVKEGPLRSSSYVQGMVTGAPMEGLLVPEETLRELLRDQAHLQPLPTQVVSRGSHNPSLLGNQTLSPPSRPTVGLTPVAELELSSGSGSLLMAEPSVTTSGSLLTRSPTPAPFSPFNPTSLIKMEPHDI
# SPIB, sequence (Q01892 whole entry): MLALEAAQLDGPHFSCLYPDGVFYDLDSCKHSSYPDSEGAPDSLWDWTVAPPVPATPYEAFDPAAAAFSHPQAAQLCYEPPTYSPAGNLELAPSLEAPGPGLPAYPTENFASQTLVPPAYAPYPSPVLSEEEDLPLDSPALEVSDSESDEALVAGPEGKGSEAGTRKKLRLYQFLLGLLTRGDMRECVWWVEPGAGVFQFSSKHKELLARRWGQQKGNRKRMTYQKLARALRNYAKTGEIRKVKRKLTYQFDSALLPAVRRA
# ETV1, sequence (P50549 whole entry): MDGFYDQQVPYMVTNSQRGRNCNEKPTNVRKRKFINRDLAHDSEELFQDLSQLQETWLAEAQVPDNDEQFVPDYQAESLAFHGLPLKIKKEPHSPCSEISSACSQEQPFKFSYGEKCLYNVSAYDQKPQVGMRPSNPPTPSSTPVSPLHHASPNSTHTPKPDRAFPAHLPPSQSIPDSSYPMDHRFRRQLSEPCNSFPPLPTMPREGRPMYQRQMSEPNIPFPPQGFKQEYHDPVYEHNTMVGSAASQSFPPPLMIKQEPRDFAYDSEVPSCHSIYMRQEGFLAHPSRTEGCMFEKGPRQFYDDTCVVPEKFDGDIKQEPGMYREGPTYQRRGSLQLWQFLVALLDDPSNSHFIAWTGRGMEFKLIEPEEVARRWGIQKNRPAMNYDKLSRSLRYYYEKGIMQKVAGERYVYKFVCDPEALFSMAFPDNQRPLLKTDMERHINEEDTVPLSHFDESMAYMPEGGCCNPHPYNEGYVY
# ETV5, sequence (P41161 whole entry): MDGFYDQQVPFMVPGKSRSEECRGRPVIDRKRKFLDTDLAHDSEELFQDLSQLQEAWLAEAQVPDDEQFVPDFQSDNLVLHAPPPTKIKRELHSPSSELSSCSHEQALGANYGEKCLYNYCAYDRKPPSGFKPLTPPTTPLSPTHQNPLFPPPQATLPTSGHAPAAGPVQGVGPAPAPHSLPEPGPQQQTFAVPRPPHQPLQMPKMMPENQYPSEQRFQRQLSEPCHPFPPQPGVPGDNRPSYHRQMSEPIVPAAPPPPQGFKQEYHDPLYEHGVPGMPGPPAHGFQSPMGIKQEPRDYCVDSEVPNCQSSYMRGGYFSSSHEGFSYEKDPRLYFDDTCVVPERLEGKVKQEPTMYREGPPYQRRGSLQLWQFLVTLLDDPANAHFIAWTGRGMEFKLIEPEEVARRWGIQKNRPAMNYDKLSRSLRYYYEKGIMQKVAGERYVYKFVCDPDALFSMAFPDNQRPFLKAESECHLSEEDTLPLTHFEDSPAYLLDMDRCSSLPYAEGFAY
# CRX, sequence (O43186 whole entry): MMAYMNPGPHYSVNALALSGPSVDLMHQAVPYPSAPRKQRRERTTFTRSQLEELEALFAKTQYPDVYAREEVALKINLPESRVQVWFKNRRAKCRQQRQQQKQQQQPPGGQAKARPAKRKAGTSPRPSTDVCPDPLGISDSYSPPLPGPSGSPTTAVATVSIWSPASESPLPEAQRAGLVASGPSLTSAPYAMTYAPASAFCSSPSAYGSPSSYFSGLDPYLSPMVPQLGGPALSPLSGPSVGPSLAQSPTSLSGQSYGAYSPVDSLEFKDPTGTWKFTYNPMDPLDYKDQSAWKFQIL
sequence,measurement,setting,value
ACATTT,binding signal,[1],"1.63 fold enrichment (6-mer frequency, TF over GST control)"
same,binding signal,[2],"1.48 fold enrichment (6-mer frequency, TF over GST control)"
same,binding signal,[3],"1.43 fold enrichment (6-mer frequency, TF over GST control)"
same,binding signal,[4],"1.56 fold enrichment (6-mer frequency, TF over GST control)"
same,binding signal,[5],"1.46 fold enrichment (6-mer frequency, TF over GST control)"
same,binding signal,[6],"1.49 fold enrichment (6-mer frequency, TF over GST control)"
same,binding signal,[7],"1.41 fold enrichment (6-mer frequency, TF over GST control)"
same,binding signal,[8],"1.53 fold enrichment (6-mer frequency, TF over GST control)"
same,binding signal,[9],"1.36 fold enrichment (6-mer frequency, TF over GST control)"
same,binding signal,[10],"1.46 fold enrichment (6-mer frequency, TF over GST control)"
same,binding signal,[11],"1.44 fold enrichment (6-mer frequency, TF over GST control)"
same,binding signal,[12],"1.3 fold enrichment (6-mer frequency, TF over GST control)"
same,binding signal,[13],"1.25 fold enrichment (6-mer frequency, TF over GST control)"
same,binding signal,[14],"1.41 fold enrichment (6-mer frequency, TF over GST control)"
same,binding signal,[15],"1.36 fold enrichment (6-mer frequency, TF over GST control)"
same,binding signal,[16],"1.68 fold enrichment (6-mer frequency, TF over GST control)"
same,binding signal,[17],"1.6 fold enrichment (6-mer frequency, TF over GST control)"
same,binding signal,[18],"1.16 fold enrichment (6-mer frequency, TF over GST control)"
same,binding signal,[19],"1.43 fold enrichment (6-mer frequency, TF over GST control)"
